Screening results (PubChem BioAssay)
IDE cell activ: activators of human insulin-degrading enzyme in cells. P14735. HEK cells, FAbeta-B cleavage, fluorescence polarization; 0% vehicle, 100% cell-free pure enzyme wells. activation, % at 5.96 µM. 340,000 compounds, 0.073% hits;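 active means activation above the mean of all tested compounds plus 3 SD, set per screening campaign, cut at about 17% in these data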
Target sequence (P14735 whole entry, looked up): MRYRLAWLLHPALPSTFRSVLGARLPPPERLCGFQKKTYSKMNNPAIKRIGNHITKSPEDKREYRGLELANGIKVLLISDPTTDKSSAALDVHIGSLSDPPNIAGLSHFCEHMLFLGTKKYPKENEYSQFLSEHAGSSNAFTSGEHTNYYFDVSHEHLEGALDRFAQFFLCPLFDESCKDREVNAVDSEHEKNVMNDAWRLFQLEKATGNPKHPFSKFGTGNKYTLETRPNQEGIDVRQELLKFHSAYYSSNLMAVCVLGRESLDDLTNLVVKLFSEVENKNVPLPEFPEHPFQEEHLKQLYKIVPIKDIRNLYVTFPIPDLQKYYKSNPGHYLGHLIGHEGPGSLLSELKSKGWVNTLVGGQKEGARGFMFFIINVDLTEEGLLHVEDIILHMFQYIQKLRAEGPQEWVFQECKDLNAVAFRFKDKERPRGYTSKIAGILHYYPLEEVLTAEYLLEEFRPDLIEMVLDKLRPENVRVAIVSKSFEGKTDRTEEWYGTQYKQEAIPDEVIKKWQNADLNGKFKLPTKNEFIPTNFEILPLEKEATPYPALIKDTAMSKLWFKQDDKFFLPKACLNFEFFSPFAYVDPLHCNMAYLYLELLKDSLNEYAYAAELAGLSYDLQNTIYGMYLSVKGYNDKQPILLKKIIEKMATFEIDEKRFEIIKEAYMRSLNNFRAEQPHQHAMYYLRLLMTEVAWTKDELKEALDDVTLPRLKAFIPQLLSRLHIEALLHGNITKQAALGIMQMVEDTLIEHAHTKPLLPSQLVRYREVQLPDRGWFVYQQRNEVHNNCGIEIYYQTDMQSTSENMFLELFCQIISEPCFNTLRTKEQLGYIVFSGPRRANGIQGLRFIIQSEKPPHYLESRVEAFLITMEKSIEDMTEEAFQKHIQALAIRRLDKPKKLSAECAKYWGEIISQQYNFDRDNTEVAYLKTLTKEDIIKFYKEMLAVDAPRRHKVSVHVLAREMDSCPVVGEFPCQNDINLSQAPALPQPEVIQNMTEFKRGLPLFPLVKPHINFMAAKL
ALR inh: blocks human ALR sulfhydryl oxidase activity. P55789. purified ALR, DTT oxidation, H2O2 HRP-luminol luminescence. inhibition, % (test concentration not listed). 290,000 compounds, 3.8% hits. AID 485317;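 active means mean replicate inhibition above about 79%, with every replicate also reaching it, limit read from the data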
PolyA inhibitor: inhibitors of polyadenylation in S. cerevisiae. activity score, % at 12 µM. AID 1875. S. cerevisiae SKY197-pL101 polyadenylation reporter, beta-gal luminescence; efflux-impaired pdr1/pdr3 knockout yeast; score 100 = 6 SD above DMSO. 300,000 compounds, 0.02% hits;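 active means lowest replicate activity score at least 50, where 100 means six control SD above control mean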;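 further: yeast exposed to compound for 9 h at 30 °C; higher score means more reporter readthrough which indicates perturbed polyadenylation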
PfM18AAP inh: PfM18AAP enzyme inhibition. recombinant PfM18AAP, H-Glu-NHMec fluorogenic cleavage. 290,000 compounds, 1.2% hits. inhibition, % at 7.35 µM;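 active means inhibition above the campaign mean inhibition over all tested compounds plus 3 SD, cut at about 28% in these data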;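 further: 0% = plate median of test compound wells and 100% = 2 mM ZnCl2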
CaV13 ICDI inh: Disruptors of the CACNA1D IQ motif to Ca2+-dependent inactivation inhibitor domain association, primary screening, Förster resonance energy transfer in intact living …; HEK cells, CFP/YFP FRET ICDI-IQ, plate reader, 10 min; percent FRET-ratio fall versus neutral wells; inhibition, % at 12.3 µM; 340,000 compounds, 0.098% hits;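 active means mean replicate inhibition of at least 30% and at least 1% of replicates passing that level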;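 further: 0% = median of the neutral control wells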
IDE cell inh: inhibitors of human insulin-degrading enzyme in cells. P14735. HEK cells, FAbetaB cleavage, fluorescence polarization. inhibition, % at 5.59 µM. 320,000 compounds, 0.41% hits;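 active means percent inhibition above the average of all tested compounds plus 3 SD, set per screening campaign, cut at about 16% in these data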;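 further: IDE supplied by intact live HEK cells; FP after avidin binding of uncleaved biotin substrate so inhibition keeps polarization high; 0% = DMSO wells and 100% = 60 µM reference IDE inhibitor Ii1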
Active calls of the source: *; ? = inconclusive; . = not tested or not shown. Only some compounds are listed: those with a hit (about 4.1% of all), similar ones and a draw of the others.

SMILES | IDE cell activ | ALR inh | PolyA inhibitor | PfM18AAP inh | CaV13 ICDI inh | IDE cell inh
O=C(CSC1=NCCS1)Nc1ccc2ccccc2c1 | 3.5 | 98.5* | -12.0 | 1.3 | -3.7 | -1.8
CC(C)=CCc1c(O)cc(O)c2c(=O)c(O[C@@H]3O[C@@H](C)[C@H](O)[C@@H](O)[C@H]3O)c(-c3ccc(O)cc3)oc12 | 3.0 | . | -13.0 | . | . | -0.6
CCc1nnc(NC(=O)CSc2nnc(C3CC3)n2C)s1 | 0.0 | -5.7 | -3.5 | 7.0 | -6.2 | -1.2
CSC(=NC#N)N1CCN(c2ccc(Cl)cc2)CC1 | -3.3 | 97.3* | 15.1 | 4.3 | -4.1 | 4.2
COc1cc(OC)c(N(C)S(=O)(=O)c2cccc(C(=O)Nc3nccs3)c2)cc1Cl | 2.7 | -5.2 | . | . | -1.9 | 6.3
COc1ccc(/C=C/C(=O)NCC(=O)N/N=C/c2cccs2)cc1 | 5.8 | -3.9 | 5.3 | 5.4 | -5.8 | 1.3
Cn1ncc(Cl)c1C(=O)N1CCN(c2ccc(F)cc2)CC1 | 8.0 | 26.0 | 11.8 | -0.8 | -5.5 | -2.2
Cc1ccc2nc(Cl)c(/C=N/NC(=O)[C@H]3C[C@@H]3c3ccccc3)cc2c1 | -4.6 | 2.9 | 9.9 | 6.8 | -16.0 | 4.1
COc1ccc(CN2CCC[C@]3(N[C@H](c4ccc(C)cc4)[C@@H]4C(=O)N(C)C(=O)[C@@H]43)C2=O)cc1 | . | . | . | . | -3.4 | .
Cc1ccc(S(=O)(=O)Cc2ccc(C(=O)N3CCN(Cc4ccccc4)CC3)o2)cc1 | -3.1 | 93.6* | 26.0 | -2.6 | 5.0 | 1.3
CC(C)N(CCC(=O)c1ccc2ccccc2c1)Cc1ccccc1 | -1.1 | 97.3* | . | . | -5.4 | -2.3
COc1cc2c(cc1OC)CN(c1ccc([N+](=O)[O-])cc1C#N)CC2 | 1.0 | 86.8* | 6.5 | -5.4 | -1.5 | 5.4
O=C(CNc1n[nH]c(=O)[nH]c1=O)N/N=C/C=C/c1ccccc1 | 1.5 | -6.7 | 17.5 | 9.7 | 1.8 | -1.5
CCn1c(SCC(=O)NCCc2ccccc2)nc2sc3c(c2c1=O)CCN(C)C3 | 8.8 | . | 1.9 | 16.4 | -2.1 | 4.1
CN1CCSc2ccc(C(=O)NCc3ccccc3)cc21 | -2.5 | 38.6 | 13.7 | 5.7 | -5.0 | 0.5
CCCCCCn1c2c(c(=N)c3c1CCC3)CCC2 | -0.9 | 99.3* | -0.6 | -7.9 | -4.1 | 1.7
COc1ccc(-c2cc(-c3n[nH]c(=S)n3-c3ccccc3OC)[nH]n2)cc1 | -4.0 | 88.3* | -2.1 | 3.3 | -2.4 | 3.1
CCCc1nnc(SCC(=O)NC2CC2)n1C | 5.4 | -0.2 | -3.9 | 0.5 | -4.5 | -4.9
Cc1ccc(CSCC(=O)N(CCC(C)C)c2c(N)n(Cc3ccccc3)c(=O)[nH]c2=O)cc1 | 2.6 | -7.4 | -19.7 | . | -1.4 | 3.8
Cc1c(C)n(CC(O)CN2CCCCCC2)c2ccccc12 (stereo not drawn) | 8.5 | 97.5* | -9.6 | 7.9 | -1.2 | 3.0
O=C(NCc1ccccn1)c1ccc2c(c1)N(Cc1ccccc1)CCS2 | 1.6 | 98.1* | 2.2 | 6.1 | -13.0 | -2.5
CCCCNC(=O)CSc1nc2ccsc2c(=O)n1CCCC(=O)NCCc1ccc(S(N)(=O)=O)cc1 | 0.7 | -3.0 | -12.1 | -15.3 | -17.7 | 1.5
Cc1ccccc1NC(=S)NNC(=O)c1ccoc1C | -1.1 | 31.4 | -0.2 | 11.6 | -8.1 | 1.6
COc1ccc2nc(NCc3ccccc3)[nH]c2c1 | -0.7 | 94.8* | -8.8 | 2.1 | -5.2 | -0.9
Cc1cc(C)n(-c2cc(N3CCN(C(=O)c4cccc(F)c4)CC3)ccc2[N+](=O)[O-])n1 | 2.7 | 1.2 | 10.7 | 10.0 | -3.3 | 1.9
SMILES | IDE cell activ | ALR inh | PolyA inhibitor | PfM18AAP inh | CaV13 ICDI inh | IDE cell inh
O=C(NCc1cccnc1)c1ccc2c(c1)N(Cc1ccccc1)CCS2 | 5.1 | 92.4* | 4.1 | 30.1* | -5.2 | 7.0
O=C(CS(=O)(=O)c1cn(CC(=O)N2CCOCC2)c2ccccc12)Nc1ccccc1F | 1.8 | 1.5 | 20.8 | -3.8 | -6.4 | 8.6
O=C(N/N=C/c1ccc(OC(=O)c2ccco2)cc1)c1ccc[n+]([O-])c1 | 5.7 | . | -0.8 | . | -2.1 | -1.3
Cn1c(=O)c(Oc2cc(Cl)cc(Cl)c2)nc2ccccc21 | 1.9 | 97.8* | 6.3 | 2.2 | -3.5 | -3.3
CC1CC/C(=N/Nc2ccccc2)C(=O)N1 (stereo not drawn) | 6.0 | 99.0* | -12.1 | 0.4 | -2.4 | -2.2
O=c1oc2cc(O)ccc2c2ccccc12 | -2.9 | 88.0* | -7.8 | -2.4 | -5.2 | -1.3
CCOc1cc(C(=S)N2CCN(C)CC2)ccc1OCC(=O)N1CCCC1 | 4.3 | 3.6 | -1.1 | -1.6 | -6.5 | -2.5
CCCCC(=O)OCC(=O)Nc1ccc(SC(F)F)cc1 | -4.1 | 97.8* | -17.2 | 4.4 | -5.6 | -1.1
Fc1cccc(Cl)c1-c1nnc2ccc(C(F)(F)F)cn12 | 5.9 | 1.7 | -17.5 | -5.4 | -6.8 | 5.5
CCn1c(SCC(=O)c2ccccc2)nc2sc3c(c2c1=O)CCN(C)C3 | 7.6 | 98.8* | -6.1 | 5.5 | 8.8 | -1.3
O=C(NNc1ncnc2sccc12)c1ccc(Cl)cc1 | . | -3.5 | -6.0 | 28.4* | -1.7 | 1.8
O=C(O)COc1ccccc1-c1nc(-c2ccccc2)c(-c2ccccc2)[nH]1 | -0.1 | 97.7* | -6.2 | -2.8 | -2.5 | -0.3
COc1cc(C2N(c3ccccc3)CCN2c2ccccc2)cc(OC)c1OC | 8.7 | 99.1* | 5.6 | 0.5 | -5.0 | 2.1
Cn1nnnc1SCc1csc(Nc2ccccc2)n1 | 5.8 | 90.2* | ? | 14.6 | . | 0.8
CNC(=O)c1c(NC(=O)c2ccco2)sc2c1CCC2 | 4.6 | ? | 6.4 | 10.3 | -2.9 | 2.1
CCn1c(-c2cc3ccccc3cc2O)n[nH]c1=S | -4.5 | 98.7* | 22.8 | -2.8 | -4.4 | 9.8
Cc1cc(C)c2c(N)c(S(=O)(=O)Cc3ccccc3)sc2n1 | -0.4 | 91.2* | -9.1 | -17.4 | -5.6 | -2.0
Cc1cc(C(=O)CSc2n[nH]c(N)n2)c(C)n1C1CC1 | -2.2 | 6.7 | 4.1 | -5.4 | . | 6.0
Cc1cc(O)cc(C)c1NS(=O)(=O)c1ccc2ccccc2c1 | 0.2 | 78.7* | -9.7 | -5.7 | -4.2 | -2.9
O=C(c1ccccc1)N1CCN=C1SCc1ccc([N+](=O)[O-])cc1 | 4.6 | 98.7* | -22.6 | 13.9 | -1.4 | -3.2
Oc1cccc(C(=S)N2CCC(Cc3ccccc3)CC2)c1 | 2.7 | 2.4 | 2.1 | 26.6 | -3.3 | 4.2
CC1=NN(c2ccccc2)C(=O)C1/C=C1\NC(=S)NC1=O (stereo not drawn) | -1.5 | 88.8* | 18.6 | 10.3 | -7.2 | -5.3
COc1ccc(-c2nc(CSCC(=O)N3CCC(C(N)=O)CC3)c(C)o2)cc1OC | 1.2 | 98.6* | -10.8 | -12.9 | -6.8 | 2.4
CCn1c(-c2c[nH]c3ccccc23)n[nH]c1=S | -3.8 | 55.2 | 4.7 | 17.7 | -8.1 | 2.1
